PfHsp90 yeast 2 – reduces growth (ATP signal) of yeast expressing P. falciparum Hsp90; S. cerevisiae expressing PfHsp90, BacTiter-Glo ATP, 48 h; yeast lacking PDR1 and PDR3 efflux regulators; 310,000 compounds, 0.32% hits; inhibition, % at 9.4 µM; AID 504621;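 active = every replicate shows inhibition above about 80%, whatever the replicate mean, limit read from the data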;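 also: 0% = DMSO neutral controls and 100% = 20 µM radicicol positive controls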
NALP1 yeast inh – blocks the NALP1 inflammasome reconstituted in yeast; 280,000 compounds, 0.61% hits; inhibition, % at 10 µM; S. cerevisiae NALP1/ASC/caspase-1 growth, X-gal OD620, 72 h; in the data active = inhibition mostly above about 24%, no sharp cut-off; inactive = mostly below about 32%
tim23-1 inh – inhibits growth of tim23-1 mutant yeast. S. cerevisiae tim23-1 growth, BacTiter-Glo luminescence, 24 h. inhibition, % at 20 µM. 330,000 compounds, 1.3% hits. AID 463212;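 active = growth inhibition of the mutant yeast at or above 50%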;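 also: temperature-sensitive mutant grown at 25 °C; plate controls were DMSO-treated mutant yeast for no effect and medium wells lacking yeast for full effect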
tim10-1 inh – inhibits growth of tim10-1 mutant yeast | S. cerevisiae tim10-1 ts strain growth, BacTiter-Glo, 24 h | inhibition, % at 20 µM | 330,000 compounds, 2.2% hits | AID 463190;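 active = inhibition of at least 40%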;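 also: mutant grown at 25 °C; 0% = DMSO wells with yeast and 100% = wells holding no yeast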
TIM10 inh – inhibits growth of TIM10 yeast strain; S. cerevisiae TIM10 strain growth, BacTiter-Glo luminescence, 24 h; inhibition, % at 10 µM; 330,000 compounds, 1.4% hits; AID 463195;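 active = inhibition of 40% or more at the single tested concentration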;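 also: wild-type TIM10 isogenic control strain grown at permissive 25 °C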
NLRP3 yeast inh – inhibitors of NALP3 inflammasome in yeast. Yeast reconstituted NLRP3/ASC/caspase-1, beta-gal luminescence, 24 h. inhibition, % at 10 µM. 330,000 compounds, 0.39% hits. AID 2825;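 active = inhibition of 50% or more; inactive = inhibition below 50%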;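 also: plate controls were induced DMSO wells for no effect and uninduced yeast grown without galactose for full effect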
NALP3 confirm – NALP3 inhibition confirmation in yeast. shares compounds with NLRP3 yeast inh. yeast expressing human NALP3, luminescence. inhibition, % at 10 µM. 1,300 compounds, 81% hits; in the data active = inhibition above about 48%
Casp1-ASC yeast – caspase-1-ASC yeast counter-screen hit | 1,000 compounds, 66% hits | inhibition, % at 10 µM | yeast expressing Caspase-1-ASC, luminescence counter screen | shares compounds with NLRP3 yeast inh | AID 488784
NALP3 retest – yeast NALP3 inhibition, confirmed on retest. shares compounds with NLRP3 yeast inh. yeast expressing human NALP3, luminescence read-out. inhibition, % at 10 µM. 1,000 compounds, 53% hits
Numbers without * were called inactive; . = not tested or not shown. Sampled rows, rich in hits. Any-hit rate of the full collection: about 4.2%. Rule as the data show it, unless noted: active = inhibition above about 50%; inactive = the rest.

SMILES	PfHsp90 yeast 2	NALP1 yeast inh	tim23-1 inh	tim10-1 inh	TIM10 inh	NLRP3 yeast inh	NALP3 confirm	Casp1-ASC yeast	NALP3 retest
COc1ccc(C(C)=O)cc1CN1C(=O)NC(c2ccccc2)(c2ccccc2)C1=O	11	6	0	-9	0	19	.	.	.
COc1ccc(Nc2c(C)cccc2C)cc1	.	-46	2	21	18	-105	-12	.	.
c1ccc(-c2ccc(-c3cn4c(n3)CCC4)cc2)cc1	-28	51*	41	-20	-119	66*	68*	87*	74*
O=C(Nc1ccc(NC(=O)c2ccc([N+](=O)[O-])o2)cc1Cl)c1ccco1	-39	-1	47	-6	26	12	.	.	.
Cc1ccc(/C=N\Nc2cn[nH]c(=O)c2Cl)cc1	11	17	41	28	32	3	.	.	.
COc1ccccc1CNC(=O)/C=C/c1ccc(Br)o1	1	0	12	19	-3	0	.	.	.
COC(=O)c1ccc(/C=C(\C#N)c2ccccn2)cc1	15	1	23	-3	-7	63*	52*	47	50
O=C(Nc1nc2cc3c(cc2s1)OCO3)C1CCCCC1	38	16	42	9	11	56*	64*	56*	53*
CC(=O)Oc1ccc(Oc2ccc(-c3noc(C)n3)cc2)cc1	-7	22	29	-3	-10	56*	72*	70*	56*
CCOC(=O)NC(=O)CSc1nc(C)cc(C)c1C#N	17	23	11	4	14	10	.	.	.
FC(F)(F)c1ccccc1-c1nc(-c2ccncc2)no1	8	10	-9	-47	5	4	.	.	.
Nc1nc2ccccc2cc1S(=O)(=O)c1ccccc1	.	0	12	-18	-28	83*	87*	.	.
Fc1ccc2c(c1)C1OCCCC1C(c1ccccc1)N2 (stereo not given)	31	25	24	-14	5	62*	32	.	.
CN(C)c1ccc(/C=C(\C#N)c2ccccn2)cc1	20	44	33	29	30	51*	34	.	.
COc1ccc(-c2noc(CNC(=O)CCN3C(=O)[C@H]4CC=CC[C@H]4C3=O)n2)cc1	-8	-2	4	0	-1	12	.	.	.
O=C1/C(=C/c2cccnc2)SC(=S)N1c1ccc(O)cc1	-3	2	-10	6	-2	87*	89*	90*	74*
Cc1ccc([C@@H]2[C@@H]3C(=O)N(C)C(=O)[C@@H]3[C@@H]3C(=O)Nc4ccccc4C(=O)N23)cc1	3	17	6	-2	0	13	.	.	.
OC(COc1cccc2ccccc12)CN1CCN(c2ccc(Cl)cc2)CC1 (stereo not given)	15	18	15	21	17	45	.	.	.
Cc1ccc(Nc2c([N+](=O)[O-])ccc3c2=NC2(CCCCC2)N=3)cc1	-4	-10	40	9	30	52*	56*	.	.
O=C(Nc1ccc2c(c1)OCO2)c1cccc(Cl)c1	27	-12	43	9	32	56*	58*	62*	61*
Nc1ccc(Oc2cc(N)cc(Oc3ccccc3)c2)cc1	7	9	48	29	35	50*	64*	23	45
Cc1ccc(Cc2nc(-c3ccccn3)no2)cc1	7	13	2	3	-30	26	.	.	.
CCCCOc1ccc(C2/C(=C(\O)c3ccc4c(c3)OCCO4)C(=O)C(=O)N2CCCN2CCOCC2)cc1 (stereo not given)	4	19	7	5	11	60*	55*	68*	54*
CCOC(=O)CSc1nc2ccccc2c(=O)[nH]1	-4	.	-9	-3	-8	-7	.	.	.
COc1ccc(/C=N/NC(=O)c2cc3cc(OC)c(OC)cc3[nH]2)cc1	11	11	22	14	2	4	.	.	.
SMILES	PfHsp90 yeast 2	NALP1 yeast inh	tim23-1 inh	tim10-1 inh	TIM10 inh	NLRP3 yeast inh	NALP3 confirm	Casp1-ASC yeast	NALP3 retest
O=C(N/N=C/c1cccc([N+](=O)[O-])c1)c1cc[n+](CCO)cc1	-5	5	-4	7	-4	7	.	.	.
O=C(NCC(=O)N1CCN(C(c2ccccc2)c2ccccc2)CC1)c1ccccc1F	1	14	-4	-40	-23	12	.	.	.
CC(Oc1ccc(F)cc1)C(=O)Nc1cc(C(F)(F)F)ccc1-n1cncn1 (stereo not given)	.	.	23	31	1	50	64*	42	38
COc1ccc(-c2cc(=Nc3ccc(C(=O)O)cc3)c3cc(C)ccc3o2)cc1	.	4	27	32	29	53*	72*	57*	41
Cc1cc(C)c(S(=O)(=O)N2CCN(C(=O)c3ccc(-n4cncn4)c([N+](=O)[O-])c3)CC2)c(C)c1	.	.	0	-5	-1	4	.	.	.
CCN(CC)S(=O)(=O)c1cc(C)c(C)cc1Br	-5	-103	-31	-12	-48	58*	54*	53*	41
COc1ccc(/C(N)=N/OC(=O)Cc2ccc(C)cc2)cc1OC	28	6	21	19	9	30	.	.	.
Cc1cc(C)cc(C(=O)Nc2nc3ccccc3[nH]2)c1	-16	23	47	11	13	52*	52*	61*	47
Cc1ccc(C(=O)N/C(=C/c2ccc(Cl)cc2)C(=O)N2CCOCC2)cc1	-78	16	33	28	2	6	.	.	.
O=C(NCCC(=O)N1CCN(c2ccccn2)CC1)c1ccc(Cl)cc1	8	.	11	10	5	12	.	.	.
Cc1cccc(N2CCN(CC(O)COc3ccccc3Cl)CC2)c1 (stereo not given)	-6	14	29	-3	13	50*	64*	37	46
Cc1ccnc2c1ccc1ccccc12	-9	-4	19	12	-7	17	.	.	.
O=C(Nc1ccc(S(=O)(=O)N2CCOCC2)cc1)c1cccnc1	-2	4	14	2	4	-15	.	.	.
Cn1cc(SCC(=O)O)c2ccccc21	.	5	-5	14	9	12	.	.	.
Cc1cccc(C)c1NS(=O)(=O)c1ccc(OCCNS(C)(=O)=O)cc1	-19	19	2	-7	-3	11	.	.	.
CCOc1cc(C)c(S(=O)(=O)N2CCCC2)cc1C	.	39	13	1	6	83*	80*	90*	81*
C=CCOc1ccc(/C=C/C(=O)OCC(=O)N2CCC(c3ccccc3)=N2)cc1	12	.	8	21	13	30	.	.	.
O=C(C1CCN(S(=O)(=O)c2cccc3cccnc23)CC1)N1CCn2c1nc1ccccc12	30	-6	17	25	19	80*	90*	85*	87*
COc1cc(O)ccc1C(=O)CCc1ccc(O)cc1	0	0	11	2	1	4	.	.	.

Compound activity deposited in PubChem BioAssay by several laboratories.
